Counter-ions that a name gives are not always drawn. ± gives the standard deviation of the averaged measurements.
What was measured:
Molm13 = assay: cell viability relative to DMSO control (bortezomib = 0%); higher = less growth inhibition; conditions: 10 nM; 72 h
In short: (§1)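 Acute myeloid leukemia cells, 1000 per well in 50 µL, were incubated for 72 h on 384-well plates with 679 approved and investigational compounds, each at a single 10 nM dose. Viability was read by CellTiter-Glo luminescence. Values were expressed as percentages through per-plate linear regression against DMSO-treated (100%) and positive-control-treated (0%) cells.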

Mv4-11 = assay: as above; conditions: 10 nM; 72 h
In short: as §1

With `CCCCCCCCCCCCCC#CC(=O)[C@@H]1COC(C)(C)N1C(=O)OC(C)(C)C` as the compound, how does the cell viability (Molm13) read?
The cell viability was 108 ± 11%.

What about the cell viability (Mv4-11) of the same compound?
Its cell viability is 132 ± 1.6%.

Which cell viability (Molm13) does the source give for `COc1cc2ncnc(Nc3ccc(F)c(Cl)c3)c2cc1OCCCN1CCOCC1` [Gefitinib (ZD1839)] here?
The cell viability was 110 ± 23%.

What about the cell viability (Mv4-11) of the same compound?
Its cell viability is 116 ± 1.7%.

Which results are given for `C=CC(=O)Nc1cccc(Nc2nc(Nc3ccc(Oc4ccnc(C(=O)NC)c4)cc3)ncc2F)c1`?
cell viability (Molm13): 114 ± 24%; cell viability (Mv4-11): 108 ± 9.3%

For `C=CC(=O)Nc1cc2c(Nc3ccc(F)c(Cl)c3)ncnc2cc1OCCCN1CCOCC1` [Canertinib (hydrochloride)], which cell viability (Molm13) is on record?
Its cell viability is 93.9 ± 14%.

And the cell viability (Mv4-11)?
The cell viability was 103 ± 7.2%.

Which results are given for `CC[C@H](CO)Nc1nc(NCc2ccccc2)c2ncn(C(C)C)c2n1` [(R)-Roscovitine]?
cell viability (Molm13): 105 ± 9.1%; cell viability (Mv4-11): 103 ± 15%

Which cell viability (Molm13) does the source give for `CCCCC/C=C\C/C=C\C/C=C\C/C=C\CCCC(=O)NC[C@]1(C)CCC[C@]2(C)c3ccc(C(C)C)cc3CC[C@@H]12` [Arachidonic Acid Leelamide] here?
Its cell viability is 105 ± 17%.

And the cell viability (Mv4-11)?
The cell viability was 112 ± 1.2%.

For `C[C@@H]1O[C@@H](Oc2c(-c3cc(O)c(O)c(O)c3)oc3cc(O)cc(O)c3c2=O)[C@H](O)[C@H](O)[C@H]1O` [Myricetrin], which cell viability (Molm13) is on record?
Its cell viability is 89.1 ± 14%.

And the cell viability (Mv4-11)?
The cell viability was 112 ± 35%.

Which results are given for `CCCCOc1c(C(=O)c2c(F)cc(C)cc2F)c[nH]c2nncc1-2`?
cell viability (Molm13): 112 ± 1.9%; cell viability (Mv4-11): 107 ± 7%

With `Cc1cc(N)c2ccccc2[n+]1CCCCCCCCCC[n+]1c(C)cc(N)c2ccccc21` [Dequalinium chloride] as the compound, how does the cell viability (Molm13) read?
Its cell viability is 92.3 ± 15%.

What about the cell viability (Mv4-11) of the same compound?
The cell viability was 96.3 ± 16%.

What does the source list for `COc1cc2/c(=N/c3ccc(Br)cc3F)nc[nH]c2cc1OCC1CCN(C)CC1` [Vandetanib (ZD6474)]?
cell viability (Molm13): 116 ± 22%; cell viability (Mv4-11): 117 ± 41%

What does the source list for `Cc1cn(-c2cc(NC(=O)c3ccc(C)c(Nc4nccc(-c5cccnc5)n4)c3)cc(C(F)(F)F)c2)cn1` [Nilotinib (AMN-107)]?
cell viability (Molm13): 108 ± 9%; cell viability (Mv4-11): 112 ± 16%

What does the source list for `Cc1c(NC(=O)OC[C@@H]2COCCN2)cn2ncnc(Nc3ccc4c(cnn4Cc4cccc(F)c4)c3)c12`?
cell viability (Molm13): 105 ± 8%; cell viability (Mv4-11): 112 ± 11%

Which cell viability (Molm13) does the source give for `Cc1nc(Nc2cnn(C3CCNCC3)c2)nc2c1N(C)C(=O)c1cc3ccccc3cc1N2C` here?
The cell viability was 95.6 ± 2.2%.

What about the cell viability (Mv4-11) of the same compound?
Its cell viability is 104.2 ± 0.14%.

How did the cell viability (Molm13) turn out when `CCc1cncnc1N1CCN(Cc2nc3ccc(C(F)(F)F)cc3[nH]2)CC1` was run?
The cell viability was 106 ± 32%.

And the cell viability (Mv4-11)?
Its cell viability is 116 ± 7.7%.

With `CN(C)C(=N)NC(=N)N` [Metformin hydrochloride] as the compound, how does the cell viability (Molm13) read?
The cell viability was 104 ± 25%.

And the cell viability (Mv4-11)?
The cell viability was 90.48 ± 0.55%.

For `Cc1ccc(NC(=O)c2ccc(CN3CCN(C)CC3)cc2)cc1Nc1nccc(-c2cccnc2)n1` [Imatinib Mesylate (STI571)], which cell viability (Molm13) is on record?
Its cell viability is 105 ± 13%.

What about the cell viability (Mv4-11) of the same compound?
The cell viability was 106 ± 7.4%.

`CN1CCN(c2cccc(Nc3nc4c(-c5ccc(S(C)(=O)=O)cc5)cccn4n3)c2)CC1` was tested. Which cell viability (Molm13) did it give?
Its cell viability is 118 ± 14%.

And the cell viability (Mv4-11)?
Its cell viability is 101 ± 7.2%.

Which cell viability (Molm13) does the source give for `COc1cc2nccc(Oc3ccc(NC(=O)Nc4cc(C)on4)c(Cl)c3)c2cc1OC` [Tivozanib (AV-951)] here?
The cell viability was 96.3 ± 6.1%.

And the cell viability (Mv4-11)?
The cell viability was 96.1 ± 11%.

Which results are given for `CC(C)Oc1ccc(C(=O)N[C@H](CNC(=O)CN(C)C)Cc2ccc(-c3cn4cccc([C@H](C)O)c4n3)cc2)cc1Cl`?
cell viability (Molm13): 110 ± 19%; cell viability (Mv4-11): 121 ± 9.3%

For `O=C(COc1ccc(Cl)cc1)NC1CCC(NC(=O)COc2ccc(Cl)cc2)CC1` (centres undefined), which cell viability (Molm13) is on record?
The cell viability was 109 ± 1.8%.

And the cell viability (Mv4-11)?
The cell viability was 111 ± 14%.

Which cell viability (Molm13) does the source give for `C[C@]1(O)C[C@@H](c2nc(-c3ccc4ccc(-c5ccccc5)nc4c3)c3c(N)nccn32)C1` [OSI-906 (Linsitinib)] here?
The cell viability was 118 ± 12%.

And the cell viability (Mv4-11)?
The cell viability was 116 ± 12%.

`CCC[C@H](NC(=O)/C(C#N)=C/c1cccc(Br)n1)c1ccccc1` was tested. Which cell viability (Molm13) did it give?
Its cell viability is 132 ± 32%.

What about the cell viability (Mv4-11) of the same compound?
Its cell viability is 115 ± 11%.
